What all share (test): NCI-60 one-dose screen, 48 h (100 = growth as untreated, 0 = no growth, -100 = all killed)
Common to all, as to conditions: 10 µM unless noted

In experiment [1] the test system is SR leukemia.
Experiment [2] relates to RPMI-8226 leukemia.
Experiment [3] concerns OVCAR-8 ovarian.
The subject of experiment [4] is OVCAR-5 ovarian.
Experiment [5] concerns OVCAR-4 ovarian.
Experiment [6] deals with SK-OV-3 ovarian.
The subject of experiment [7] is IGROV1 ovarian.
The subject of experiment [8] is OVCAR-3 ovarian.
Experiment [9] deals with HS 578T breast.
Experiment [10] has as its system NCI/ADR-RES ovarian.
The test system of experiment [11] is T-47D breast.
Experiment [12] deals with BT-549 breast.
The subject of experiment [13] is SW-620 colon.
Experiment [14] has as its system MCF7 breast.
Experiment [15] concerns HCT-116 colon.
Experiment [16] concerns HCC-2998 colon.
Experiment [17] concerns KM12 colon.
The subject of experiment [18] is MDA-MB-435 melanoma.

Compounds without any hit were thinned out: in the full panel of roughly 83,000, 20% have a hit.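 Cell lines were cultured in 96-well plates, exposed to a single compound concentration, and assessed for percent growth 48 hours later.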 Values without a mark were called inactive. Active and inactive are the calls of the source. Rule for the calls: active = growth percent below 10; inactive = the rest.

For `C=C1C(=O)O[C@H]2[C@H]1CC/C(CNC(=O)CCc1ccc(OC)cc1)=C\CC[C@@]1(C)O[C@@H]21`, the growth was 14.3% in [1]; 51.4% in experiment [2]; 39.2% in [3]; 82% in experiment [4]; 80% in experiment [5]; 103% in [6]. The growth in experiment [7] was 61.7%; in [8] it was 30.6%; in experiment [9] it was 86.4%; in experiment [10], 95.4%; in experiment [11], 40.8%; in [12] it was 43.1%. In addition, the growth in [13] is 19%; in [14] it was 33.5%; in experiment [15], 19.8%; in experiment [16] it was 97.5%; in experiment [17], 97.4%.
As for `CCOC(=O)c1cc(C(=O)c2ccc(OC)c(OC)c2)n2c1ccc1ccccc12`, the growth in experiment [1] is 86.5%; in experiment [2], 80%; in experiment [3], 94.7%; in [4], 104%; in [5], 91.9%; in experiment [6], 93%. For the same compound, the growth in experiment [7] is 58.6%; in [8], 99.6%; in experiment [9], 93.8%; in experiment [10], 91.5%; in [11] it was 85.3%; in experiment [18], 89.5%. For the same compound, the growth in experiment [13] was 93.4%; in [14], 80%; in experiment [15] it was 88%; in [16] it was 109%; in experiment [17] it was 98.4%.
Take `CN(C)CCC(=O)c1ccc([N+](=O)[O-])cc1`: the growth in experiment [1] was 97.8%; in [2], 89%; in [3], 110%; in experiment [4], 102%; in experiment [5], 100%; in [6], 99.5%. Moreover, the growth in experiment [7] is 109%; in experiment [8], 110%; in [9], 107%; in experiment [10] it was 107%; in experiment [11] it was 89.4%; in experiment [18] it was 104%. The growth in [13] was 106%; in experiment [14], 89.4%; in experiment [15], 103%; in experiment [16], 106%; in experiment [17], 113%.
With `C/C=C(\C)C(=O)NC1=CC[C@@]2(C)C(=CCC3C2CC[C@@]2(C)C3CC[C@@H]2C(C)N(C)C)C1=O` (some centres undefined), the growth is 27.7% in experiment [1]; 3.85% (active) in [2]; 65.9% in [3]; 85.8% in experiment [4]; 1.84% (active) in experiment [5]; 114% in experiment [6]. Besides, the growth in experiment [7] is 40.4%; in experiment [8], 29.3%; in experiment [9] it was 56.8%; in experiment [10], 55.7%; in [11], 46.7%; in experiment [18] it was -2.62% (active). Also, the growth in experiment [13] was -11% (active); in experiment [14], 10.3%; in experiment [15], 10.4%; in [16], 31.3%; in experiment [17], 19.6%.
Take `COc1cc2nc(-c3ccc(C(F)(F)F)cc3)cc(OCCCN3CCCC3)c2cc1OC`: the growth is 19.4% in [1]; 21.6% in experiment [2]; 48.7% in [3]; 56.9% in [4]; 57.1% in experiment [5]; 88.6% in experiment [6]. For the same compound, the growth in experiment [7] was 36.2%; in experiment [8], 64.8%; in [9], 64.4%; in experiment [10] it was 46.4%; in experiment [11] it was 38.4%; in experiment [18], -21.1% (active). The growth in experiment [13] was 28.6%; in experiment [14], 44.7%; in [15] it was 23.6%; in experiment [16], 70%; in experiment [17] it was 36.4%.
Turning to `Cc1ccc(CNc2c3ccccc3nc3cc(NC(=O)CCN4CCCC4)ccc23)cc1`, the growth in [1] was -49.4% (active); in experiment [2] it was -44.6% (active); in experiment [3] it was 7.44% (active); in experiment [4], 20.7%; in [5], -38.4% (active); in experiment [6], 42.5%. Moreover, the growth in experiment [7] was 5.63% (active); in experiment [8], -73.3% (active); in experiment [9], 14.6%; in [10] it was 63.1%; in [11], 16.9%; in experiment [12], 35.3%. Besides, the growth in experiment [13] is -57.4% (active); in experiment [14] it was -22.4% (active); in experiment [15], -77.9% (active); in experiment [16], -15.8% (active); in [17] it was -6.45% (active).
Regarding `Cc1ccc(-c2csc(NC(=O)CSc3nc(-c4ccccc4)cc(=O)[nH]3)n2)cc1`, the growth was 101% in experiment [1]; 78.3% in experiment [2]; 94.2% in experiment [3]; 95.8% in experiment [4]; 105% in experiment [5]; 92.4% in experiment [6]. Besides, the growth was 77.2% in experiment [7]; 101% in [8]; 90.6% in [9]; 93.4% in experiment [10]; 78.1% in experiment [11]; 106% in experiment [18]. In addition, the growth in [13] was 96.2%; in experiment [14], 82.9%; in experiment [15] it was 98.5%; in [16], 106%; in [17], 94.8%.
With `O=C(O)c1ccc(NCc2cn(-c3ccc(C(F)(F)F)cc3)nc2-c2ccc(C(=O)O)cc2)cc1`, the growth was 97.3% in experiment [1]; 112% in experiment [2]; 103% in experiment [3]; 103% in experiment [4]; 111% in experiment [5]; 113% in [6]. For the same compound, the growth in experiment [7] is 106%; in experiment [8] it was 115%; in [9], 107%; in [10], 104%; in [11], 100%; in experiment [18], 102%. In addition, the growth in experiment [13] was 110%; in experiment [14], 96%; in [15] it was 109%; in experiment [16] it was 107%; in experiment [17], 104%.
For `CCSCC1CC(O)(c2ccccc2)CC(c2ccc(F)cc2)O1` (centres undefined), the growth in experiment [1] was -22% (active); in experiment [2], 8.79% (active); in experiment [3], 21.3%; in experiment [4] it was 86.6%; in [5], 24.5%; in experiment [6], 25.9%. Besides, the growth is 48.5% in experiment [7]; -13% (active) in [8]; -14.8% (active) in [9]; 24.6% in [10]; -4.7% (active) in experiment [11]; 5.06% (active) in experiment [18]. For the same compound, the growth is 8.68% (active) in experiment [13]; -11.3% (active) in experiment [14]; 1.4% (active) in experiment [15]; 69.3% in experiment [16]; -47.2% (active) in experiment [17].
With `O=C1c2cccc3c(-c4ccc5c(c4)ncn5C4CCCCC4)ccc(c23)C(=O)N1CCO`, the growth in experiment [1] was 84.7%; in [2] it was 66.3%; in [3] it was 83.2%; in experiment [4], 110%; in experiment [5] it was 86%; in experiment [6] it was 109%. For the same compound, the growth is 96.2% in [7]; 88.9% in experiment [8]; 94.7% in experiment [9]; 89.1% in experiment [10]; 68% in [11]; 95.2% in [12]. In addition, the growth in [13] was 104%; in experiment [14] it was 97.8%; in [15], 80%; in [16], 93.2%; in experiment [17], 86.7%.
Take `COc1ccc(/C=N/NC(=O)c2cnn3c2NC(c2ccccc2)C3)cc1OC` (centres undefined): the growth was 32.3% in experiment [1]; 83.2% in experiment [2]; 75.3% in experiment [3]; 92.1% in experiment [4]; 107% in experiment [5]; 78.9% in experiment [6]. Also, the growth in [7] is 59.6%; in experiment [8], 18%; in experiment [9], 68%; in [10], 85.5%; in experiment [11], 56%; in experiment [12], 42.3%. Moreover, the growth in experiment [13] was 44.4%; in experiment [14], 29.6%; in experiment [15] it was 22%; in experiment [16], 67%; in experiment [17], 44.6%.
Regarding `CCCOC(=O)N[C@H]1CCc2c(Cl)c(OC)c(OC)c(OC)c2-c2ccc(SC)c(=O)cc21`, the growth in [1] was 4.56% (active); in experiment [2] it was -2.97% (active); in [3], 21.6%; in experiment [4], 44.7%; in [5] it was 36.3%; in [6], 38.3%. For the same compound, the growth in [7] is 11.7%; in [8], -24.7% (active); in [9], 9.75% (active); in [10] it was 13.6%; in experiment [11], 45.9%; in [12], 1.4% (active). Also, the growth in experiment [13] was 20.2%; in experiment [14], 14.7%; in experiment [15], 0.896% (active); in experiment [16], 22.6%; in experiment [17], -6.7% (active).
In the case of `Nc1c(C(=O)Nc2cccc3cnccc23)sc2nc3c(cc12)C(=O)CCC3`, the growth in experiment [1] is 59.5%; in experiment [2] it was 88.9%; in experiment [3], 100%; in experiment [4] it was 107%; in experiment [5], 102%; in experiment [6] it was 96.5%. Moreover, the growth in [7] is 87.9%; in experiment [8] it was 93.4%; in experiment [9], 84.3%; in [10], 102%; in experiment [11], 105%; in experiment [18], 7.12% (active). Besides, the growth is 79.4% in experiment [13]; 53.8% in experiment [14]; 86% in experiment [15]; 97.4% in experiment [16]; 71.5% in experiment [17].
Regarding `CCc1c(Cl)nc(N)nc1Nc1ccc(C)c(C)c1`, the growth in experiment [1] is 73%; in experiment [2], 104%; in [3], 102%; in [4], 110%; in [5], 98%; in [6], 109%. In addition, the growth in experiment [7] was 97.4%; in experiment [8] it was 116%; in experiment [9], 97.9%; in [10] it was 99.2%; in experiment [11], 91.2%; in [12], 106%. Also, the growth is 102% in [13]; 83.1% in experiment [14]; 76% in experiment [15]; 101% in [16]; 99.2% in experiment [17].
Take `Cc1ccc(-n2cc(-c3ccccc3)c3c2N=NN2CCN=C32)cc1`: the growth was 86% in experiment [1]; 93.4% in experiment [2]; 107% in [3]; 101% in [4]; 97.2% in experiment [5]; 104% in experiment [6]. The growth is 88.5% in [7]; 106% in experiment [8]; 100% in [9]; 102% in [10]; 93.5% in experiment [11]; 125% in [12]. Also, the growth was 92.5% in [13]; 98.7% in [14]; 95.8% in [15]; 111% in [16]; 102% in experiment [17].
As for `Nc1c(C(=O)Nc2cccc3cnccc23)sc2nc3c(cc12)CN(Cc1ccccc1)CC3`, the growth in experiment [1] was 95.5%; in [2], 99.7%; in [3], 106%; in [4], 105%; in [5], 105%; in experiment [6] it was 111%. Besides, the growth is 99.9% in experiment [7]; 108% in experiment [8]; 104% in experiment [9]; 112% in experiment [10]; 102% in experiment [11]; 100% in experiment [12]. Further, the growth in experiment [13] is 104%; in [14], 96.5%; in experiment [15] it was 100%; in experiment [16], 115%; in [17], 102%.
Regarding `O=[N+]([O-])c1cc(Br)c2cccc3c2c1CC3`, the growth in experiment [1] was 93.3%; in [2], 109%; in experiment [3], 97%; in experiment [4], 99.4%; in experiment [5], 104%; in experiment [6] it was 114%. The growth in experiment [7] is 111%; in experiment [8], 108%; in experiment [9], 130%; in experiment [10], 114%; in experiment [11], 101%; in experiment [18] it was 113%. Also, the growth in experiment [13] was 107%; in experiment [14], 89%; in [15] it was 106%; in experiment [16], 103%; in experiment [17], 109%.
